In PubChem BioAssay (Tox21) one finds outcome, Potency and activity change, negative = cytotoxic data, which are given here for 16 molecules.

Calls of active or inactive are those of the source. Unless noted, the call rests on the fitted dose curve; in most records, active means well fitted curve in the direction sought with a large enough effect in the repeat runs; inconclusive means weak or mixed curves; inactive means no such curve, though single readings can be large; an effect the other way counts as inactive or inconclusive.

A short description of assay [1]: qHTS assay to identify small molecule antagonists of the glucocorticoid receptor (GR) signaling pathway - cell viability counter screen (AID 720693). Further: nearly all actives have a fitted effect of over 55% in size.
Assay [2] in a line: qHTS assay for identifying genotoxic compounds that show differential cytotoxicity against isogenic chicken DT40 cell lines with known DNA damage response pathways - wild type cell line (AID 743012). Further: nearly all actives have a fitted effect of over 60% in size. Put shortly: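 Quantitative HTS on parental DT40 cells: 40 h compound treatment at 37 C/5% CO2, with viability then determined by CellTiter-Glo luminescence. Values serve as the DNA repair-proficient reference for differential cytotoxicity.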
In general terms: qHTS replaces the single test concentration by a dilution series.

Assay [3] can be described thus: qHTS assay for identifying genotoxic compounds that show differential cytotoxicity against isogenic chicken DT40 cell lines with known DNA damage response pathways - Rev3 mutant cell line (AID 743014). Further: nearly all actives have a fitted effect of over 55% in size.
A short description of assay [4]: qHTS assay for identifying genotoxic compounds that show differential cytotoxicity against isogenic chicken DT40 cell lines with known DNA damage response pathways - Rad54/Ku70 mutant cell line (AID 743015). Further: nearly all actives have a fitted effect of over 60% in size.
The nature of assay [5]: qHTS assay to identify small molecule antagonists of the androgen receptor (AR) signaling pathway - cell viability counter screen (AID 743033; further: nearly all actives have a fitted effect of over 45% in size).
Assay [6] in a line: qHTS assay to identify small molecule antagonists of the androgen receptor (AR) signaling pathway using the MDA cell line - cell viability counter screen (AID 743041; further: nearly all actives have a fitted effect of over 45% in size). Put shortly:
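MDA-kb2 AR-luc cells (MMTV-luciferase, AR/GR responsive) treated with compounds plus R1881 agonist for 16 h at 37C. CellTiter-Fluor added at 15.5 h; fluorescence read after 30 min in the same wells.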

A short description of assay [7]: qHTS assay to identify small molecule antagonists of the thyroid receptor (TR) signaling pathway - cell viability counter screen (AID 743064). Further: nearly all actives have a fitted effect of over 50% in size. The method in brief:
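In-well cytotoxicity read by CellTiter-Fluor (30 min, 37 C) following 23.5 h exposure of GH3 cells bearing a TRE-luciferase sensor. Compounds were added alongside 1 nM (final) T3 to drive TR transactivation.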

Assay [8] is described as follows: qHTS assay to identify small molecule antagonists of the thyroid receptor (TR) signaling pathway (AID 743065). Further: series mostly up to about 70 µM; nearly all actives have a fitted effect of over 55% in size. The method in brief: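 GH3.TRE-Luc rat pituitary cells (two TREs driving luciferase) were dosed with compound, then stimulated with 1 nM T3 (final) for 23.5 h at 37 C. ONE-Glo luminescence was the read-out, with CellTiter-Fluor fluorescence as the cytotoxicity counter-screen.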

Assay [9] concerns thyroid hormone receptor (rat, GH3 cells). Kind of assay: qHTS assay to identify small molecule agonists of the thyroid receptor (TR) signaling pathway (AID 743066; calls by dose curve).
Assay [10] addresses Estrogen receptor (Homo sapiens) (UniProt P03372). Kind of assay: qHTS assay to identify small molecule antagonists of the estrogen receptor alpha (ER-alpha) signaling pathway (AID 743069; active means well fitted curve in the direction sought with a large enough effect in the signal ratio in the repeat runs, not every such curve was filed as active; inconclusive means weak or mixed curves, or effect the other way; inactive means no such curve, though single readings can be large or run the other way; the % refers to the signal ratio; further: potency means the concentration at half of the fitted maximal effect). The method in brief:
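HEK293 ER-alpha-UAS-bla GripTite cells, held overnight in 2% charcoal-stripped FBS, 5,000 cells/well, preincubated 4 h, then compound plus 17beta-estradiol for 18 h at 37C. Beta-lactamase read by LiveBLAzer B/G FRET substrate, 2 h at room temperature.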

A short description of assay [11]: qHTS assay to identify small molecule antagonists of the estrogen receptor alpha (ER-alpha) signaling pathway - cell viability counter screen (AID 743074; calls by dose curve;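 further: HEK293 cells carrying ER-alpha-UAS-bla reporter stimulated with 17beta-estradiol; nearly all actives have a fitted effect of over 45% in size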).
In assay [12] the target is Estrogen receptor (Homo sapiens) (UniProt P03372). Put plainly: qHTS assay to identify small molecule agonists of the estrogen receptor alpha (ER-alpha) signaling pathway (AID 743075; calls by dose curve).
Estrogen receptor (Homo sapiens), sequence (P03372 whole entry, looked up): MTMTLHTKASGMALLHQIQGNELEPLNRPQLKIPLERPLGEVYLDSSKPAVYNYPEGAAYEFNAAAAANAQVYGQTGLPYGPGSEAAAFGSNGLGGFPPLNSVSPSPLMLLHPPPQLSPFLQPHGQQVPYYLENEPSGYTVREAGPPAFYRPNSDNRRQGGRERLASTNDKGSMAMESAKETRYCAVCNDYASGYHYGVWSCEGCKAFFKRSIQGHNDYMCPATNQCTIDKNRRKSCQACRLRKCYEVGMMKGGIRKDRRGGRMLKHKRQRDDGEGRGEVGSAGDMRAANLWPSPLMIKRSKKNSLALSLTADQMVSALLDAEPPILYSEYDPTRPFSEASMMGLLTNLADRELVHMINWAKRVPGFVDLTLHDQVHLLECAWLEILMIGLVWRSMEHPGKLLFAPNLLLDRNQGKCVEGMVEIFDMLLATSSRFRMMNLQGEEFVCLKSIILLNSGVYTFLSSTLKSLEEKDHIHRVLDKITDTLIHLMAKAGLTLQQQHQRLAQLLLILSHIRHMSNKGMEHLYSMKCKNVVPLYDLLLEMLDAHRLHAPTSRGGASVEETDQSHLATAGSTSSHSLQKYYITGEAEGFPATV
Assay [13] shares this target. Kind of assay: qHTS assay to identify small molecule agonists of the estrogen receptor alpha (ER-alpha) signaling pathway using the BG1 cell line (AID 743079). Further: nearly all actives have a fitted effect of over 20% in size.
Assay [14] is described as follows: qHTS assay to identify small molecule antagonists of the estrogen receptor alpha (ER-alpha) signaling pathway using the BG1 cell line (AID 743080; calls by dose curve;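 further: BG1 cells stimulated with 17beta-estradiol alongside compound; series mostly up to about 70 µM; nearly all actives have a fitted effect of over 25% in size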). The method in brief:
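Luciferase inhibition measured with ONE-Glo after 30 min at RT in BG1Luc4E2 cells given test compounds and 17beta-estradiol for 21.5 h at 37 C; CellTiter-Fluor viability read in the same wells beforehand.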

The nature of assay [15]: qHTS assay to identify small molecule antagonists of the estrogen receptor alpha (ER-alpha) signaling pathway using the BG1 cell line - cell viability counter screen (AID 743081).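 Further: compound given together with 17beta-estradiol as the ER stimulus; series mostly up to about 70 µM; nearly all actives have a fitted effect of over 45% in size.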
In assay [16] the target is Aromatase (Homo sapiens) (UniProt P11511). Put plainly: qHTS assay to identify aromatase inhibitors (AID 743083). Further: series mostly up to about 70 µM; nearly all actives have a fitted effect of over 55% in size.
Aromatase (Homo sapiens), sequence (P11511 whole entry, looked up): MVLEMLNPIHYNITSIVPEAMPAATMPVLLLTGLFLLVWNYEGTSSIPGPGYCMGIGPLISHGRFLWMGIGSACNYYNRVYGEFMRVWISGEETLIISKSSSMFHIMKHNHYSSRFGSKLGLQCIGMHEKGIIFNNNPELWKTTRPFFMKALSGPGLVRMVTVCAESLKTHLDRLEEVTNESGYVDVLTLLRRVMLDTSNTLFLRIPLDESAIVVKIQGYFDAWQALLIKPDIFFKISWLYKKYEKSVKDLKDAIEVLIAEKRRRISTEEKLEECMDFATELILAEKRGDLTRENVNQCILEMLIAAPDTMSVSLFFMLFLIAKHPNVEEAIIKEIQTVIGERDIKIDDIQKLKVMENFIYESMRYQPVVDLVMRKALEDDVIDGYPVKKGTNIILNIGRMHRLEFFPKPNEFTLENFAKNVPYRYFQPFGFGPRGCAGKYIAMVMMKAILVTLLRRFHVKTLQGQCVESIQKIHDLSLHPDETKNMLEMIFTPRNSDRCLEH
Assay [17] deals with Androgen receptor (Homo sapiens) (UniProt P10275). Kind of assay: qHTS assay to identify small molecule antagonists of the androgen receptor (AR) signaling pathway (AID 743035; active means well fitted inhibition curve with a large enough effect in the signal ratio in the repeat runs, not every such curve was filed as active; inconclusive means weak or mixed curves, or effect the other way; inactive means no such curve, though single readings can be large or run the other way; the % refers to the signal ratio). Put shortly: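 Cell line: GeneBLAzer AR-UAS-bla GripTite (HEK293). Stimulus: R1881 added after compound. Exposure: 16 h, 37C, 5% CO2. Readout: LiveBLAzer B/G FRET fluorescence after 2 h at room temperature.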
Androgen receptor (Homo sapiens), sequence (P10275 whole entry, looked up): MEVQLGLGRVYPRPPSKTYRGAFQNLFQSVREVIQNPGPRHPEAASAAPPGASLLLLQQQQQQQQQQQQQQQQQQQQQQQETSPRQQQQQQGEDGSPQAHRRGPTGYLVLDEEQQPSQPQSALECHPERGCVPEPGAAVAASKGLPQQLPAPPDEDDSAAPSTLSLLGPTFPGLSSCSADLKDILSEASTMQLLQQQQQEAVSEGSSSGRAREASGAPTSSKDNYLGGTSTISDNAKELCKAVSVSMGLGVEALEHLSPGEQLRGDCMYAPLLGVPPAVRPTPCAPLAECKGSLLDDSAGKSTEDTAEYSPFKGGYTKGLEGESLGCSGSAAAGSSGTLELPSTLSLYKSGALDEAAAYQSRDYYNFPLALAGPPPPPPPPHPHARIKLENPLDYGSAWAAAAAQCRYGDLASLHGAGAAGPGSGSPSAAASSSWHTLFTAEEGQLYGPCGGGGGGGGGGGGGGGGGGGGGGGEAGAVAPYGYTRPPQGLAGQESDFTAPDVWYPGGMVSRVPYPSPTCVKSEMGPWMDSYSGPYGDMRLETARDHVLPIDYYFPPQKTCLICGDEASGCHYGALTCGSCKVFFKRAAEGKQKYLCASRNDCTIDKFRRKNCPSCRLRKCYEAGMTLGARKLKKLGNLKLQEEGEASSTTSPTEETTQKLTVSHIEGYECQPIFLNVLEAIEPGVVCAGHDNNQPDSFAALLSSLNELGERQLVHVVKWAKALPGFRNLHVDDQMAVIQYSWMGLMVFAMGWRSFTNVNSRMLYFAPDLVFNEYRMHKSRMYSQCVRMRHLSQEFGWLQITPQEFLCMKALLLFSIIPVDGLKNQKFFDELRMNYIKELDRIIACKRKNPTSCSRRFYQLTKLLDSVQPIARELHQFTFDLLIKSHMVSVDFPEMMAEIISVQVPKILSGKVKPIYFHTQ

For assay [18] the target is unchanged. Kind of assay: qHTS assay to identify small molecule agonists of the androgen receptor (AR) signaling pathway (AID 743036; active means well fitted activation curve with a large enough effect in the signal ratio in the repeat runs, with a control signal flat, not every such curve was filed as active; inconclusive means weak or mixed curves, or effect the other way; inactive means no such curve, though single readings can be large or run the other way; the % refers to the signal ratio). Put shortly: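 Activation was read as beta-lactamase FRET signal from LiveBLAzer B/G substrate, added for 2 h at room temperature. Before that, GeneBLAzer AR-UAS-bla GripTite (HEK293) cells had 16 h compound exposure at 37C.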
Assay [19] shares this target. Kind of assay: qHTS assay to identify small molecule agonists of the androgen receptor (AR) signaling pathway using the MDA cell line (AID 743040; further: nearly all actives have a fitted effect of over 20% in size). The method in brief: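 MDA-kb2 breast carcinoma cells carrying MMTV-luciferase (responsive to AR and GR), plated 5 h then treated 16 h with compounds at 37C, 0% CO2. Read-out was ONE-Glo luminescence after 30 min at room temperature.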

Assay [20] has the same target. Kind of assay: qHTS assay to identify small molecule antagonists of the androgen receptor (AR) signaling pathway using the MDA cell line (AID 743042; further: nearly all actives have a fitted effect of over 55% in size). The method in brief: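 MDA-kb2 breast carcinoma cells carrying MMTV-luciferase (AR/GR responsive) were co-treated with compounds and the agonist R1881 for 16 h at 37C. Inhibition read as ONE-Glo luminescence; CellTiter-Fluor fluorescence measured in parallel for cytotoxicity.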
On the % scale 0 is the no-effect control and ±100 the full control effect.

As for `Cc1cc(-c2cc(C)c(N)c(C)c2)cc(C)c1N`, the outcome in [1], in assay [5], in assay [6], in [9] and in assay [15] was inactive. The Potency entry in assay [2], in assay [3], in assay [4], in [7], in assay [8] and in assay [10] was “inactive” throughout. The Potency result in assay [11], in assay [12], in [13], in assay [14] and in assay [16] was “inactive” in each case.

Take `Nc1c(Cl)c(Cl)nc(C(=O)O)c1Cl`: the molecule was called inactive in assay [1], in assay [5], in [6], in [9] and in assay [15]. The Potency result in [2], in [3], in [4], in [7], in assay [8] and in assay [10] was “inactive” in each case. The Potency entry in assay [11], in assay [12], in assay [13], in [14] and in assay [16] was “inactive” in each case.

`Clc1ccc(Cl)cc1`: the call in [1], in assay [5], in [6], in assay [9] and in assay [15] was inactive. Besides, the Potency entry in assay [2], in assay [3], in assay [4], in assay [7], in assay [8] and in [10] was “inactive” throughout. In addition, the Potency entry in assay [11], in assay [12], in assay [13], in [14] and in assay [16] was “inactive” each time.

On to `C1CC2OC2CC1C1CO1` (centres undefined), for which the result in assay [1], in [5], in assay [6], in [9] and in assay [15] was inactive. For the same molecule, the Potency result in assay [2], in assay [3], in [4], in assay [7], in assay [8] and in assay [10] was “inactive” in each case. The Potency result in assay [11], in [12], in assay [13], in assay [14] and in [16] was “inactive” throughout.

Regarding `CCN(CC)c1ccccc1`, the outcome in assay [1], in assay [5], in [18], in assay [19], in [6] and in assay [20] was inactive. For the same molecule, the molecule was called inactive in [9] and in assay [15]. The Potency entry in [2], in [3], in [4], in assay [17], in [7] and in [8] was “inactive” throughout. Also, the Potency entry in assay [10], in [11], in assay [12], in [13], in [14] and in [16] was “inactive” each time.

For `Nc1ccc(Br)cc1`, the call in [1], in assay [5], in assay [6], in [9] and in [15] was inactive. The Potency result in [2], in assay [3], in assay [4], in assay [7], in [8] and in [11] was “inactive” in each case. The Potency result in [12], in assay [13], in assay [14] and in [16] was “inactive” in each case. The Potency in assay [10] was 3.47 µM [inconclusive] (active).

As for `CC(=O)C=C(C)C`, the molecule was called inactive in assay [1], in assay [5], in assay [6], in assay [9] and in assay [15]. The Potency result in assay [2], in assay [3], in assay [4], in [7], in assay [8] and in assay [10] was “inactive” each time. For the same molecule, the Potency result in assay [11], in assay [12], in [13], in [14] and in [16] was “inactive” each time.

Consider `O=[N+]([O-])c1ccccc1`, for which the result in assay [1], in assay [5], in assay [6], in [9] and in assay [15] was inactive. Also, the Potency result in assay [2], in assay [3], in assay [4], in assay [7], in assay [8] and in assay [10] was “inactive” throughout. Besides, the Potency entry in [11], in assay [12], in assay [13], in assay [14] and in assay [16] was “inactive” in each case.

Turning to `O=c1ccc(=O)[nH][nH]1`, the molecule was called inactive in assay [1], in assay [5], in assay [18], in assay [19], in [6] and in assay [20]. The result in [9] and in assay [15] was inactive. Further, the Potency result in assay [2], in assay [3], in [4], in [17], in assay [7] and in assay [8] was “inactive” each time. Also, the Potency entry in [11] and in assay [16] was “inactive” in each case.

As for `Cc1ccc([N+](=O)[O-])cc1C`, the molecule was called inactive in assay [1], in assay [5], in assay [6], in assay [9] and in assay [15]. Moreover, the Potency entry in assay [2], in assay [3], in [4], in assay [7], in [8] and in assay [10] was “inactive” throughout. Further, the Potency entry in assay [11], in assay [12], in assay [13], in [14] and in assay [16] was “inactive” in each case.

Turning to `CN(C)CCO`, the outcome in assay [1], in assay [5], in assay [6], in assay [9] and in assay [15] was inactive. Further, the Potency result in [2], in [3], in assay [4], in assay [7], in assay [8] and in assay [10] was “inactive” in each case. Further, the Potency entry in assay [11], in assay [12], in assay [13], in assay [14] and in [16] was “inactive” throughout.

`C=C(C)CCl`: the molecule was called inactive in assay [1], in [5], in assay [18], in assay [19], in [6] and in assay [20]. Further, the molecule was classed as inactive in assay [9] and in [15]. In addition, the Potency result in assay [2], in assay [3], in assay [4], in assay [17], in assay [8] and in assay [10] was “inactive” in each case. Besides, the Potency entry in assay [11], in assay [12], in [13], in assay [14] and in assay [16] was “inactive” throughout. In addition, the activity change, negative = cytotoxic in assay [7] was -10.5% [at 8.44 µM] (inactive).

For the molecule `Cc1ccccc1O`, the molecule was called inactive in assay [1], in [5], in assay [6], in [9] and in assay [15]. Further, the Potency result in assay [2], in [3], in [4], in [7], in assay [8] and in assay [10] was “inactive” throughout. Further, the Potency result in assay [11], in assay [12], in assay [13], in assay [14] and in assay [16] was “inactive” throughout.

As for `CC(C#N)CCC#N` (centres undefined), the result in assay [1], in [5], in [6], in assay [9] and in [15] was inactive. In addition, the Potency result in [2], in assay [3], in assay [4], in assay [7], in [8] and in assay [10] was “inactive” throughout. In addition, the Potency result in assay [11], in assay [12], in assay [13], in assay [14] and in [16] was “inactive” throughout.

In the case of `O=c1[nH]c(=O)[nH]c(=O)[nH]1`, the call in assay [1], in assay [5], in [18], in assay [19], in [6] and in assay [20] was inactive. Further, the molecule was called inactive in assay [9] and in assay [15]. The Potency entry in assay [2], in assay [3], in [4], in assay [17], in assay [7] and in assay [8] was “inactive” each time. Besides, the Potency result in assay [11] and in assay [16] was “inactive” in each case.

`CC(C)N1C(=O)c2ccccc2NS1(=O)=O`: the molecule was classed as inactive in [1], in [5], in [6], in assay [9] and in assay [15]. Moreover, the Potency result in [2], in [3], in assay [4], in assay [7], in assay [8] and in assay [10] was “inactive” each time. Further, the Potency entry in assay [11], in assay [12], in assay [13], in assay [14] and in assay [16] was “inactive” in each case.
